# Experimental data published in PubChem BioAssay (NCI).
# About 83,000 compounds went through this panel and 20% of them were active in at least one assay; those are over-represented in the sample as a whole.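 How to read the values: 0–100, growth inhibition (40 = 60% inhibited); 0, no net growth; -100 to 0, cell death (-40 = 40% of starting cells died; -100 = all dead).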 A number with no mark means an inactive call. Active and inactive are the calls of the source. Rule for the calls: active = growth percent below 10; inactive = the rest.
# What was measured:
# Experiment in all cases: NCI-60 one-dose screen, 48 h (100 = growth as untreated, 0 = no growth, -100 = all killed)
# Details in all cases: 10 µM unless noted
# [1] = tested on: HCT-15 colon
# [2] = tested on: HT29 colon
# [3] = tested on: SNB-75 CNS
# [4] = tested on: SNB-19 CNS
# [5] = tested on: U251 CNS
# [6] = tested on: PC-3 prostate
# [7] = tested on: SK-MEL-5 melanoma
# [8] = tested on: UACC-62 melanoma
# [9] = tested on: LOX IMVI melanoma
# [10] = tested on: SK-MEL-28 melanoma
SMILES,growth [1],growth [2],growth [3],growth [4],growth [5],growth [6],growth [7],growth [8],growth [9],growth [10]
Cc1ccc2c3c(c(=O)[nH]c2c1)C1(C(C#N)=C(N)O3)c2cc(Br)ccc2-c2ccc(Br)cc21,11.4%,-14.7% (active),-26.8% (active),-30% (active),-66.4% (active),-30.2% (active),61.4%,40.1%,2.99% (active),48.7%
O=C(NCCCCNC(=O)OCc1ccc2c(Cl)cc(Cl)c(O)c2n1)OCc1ccc2c(Cl)cc(Cl)c(O)c2n1,13%,103%,24.6%,62.7%,9.05% (active),18.8%,-46.4% (active),36.7%,14.4%,50.6%
CC/C(=C(/c1ccc(Cl)cc1)c1ccc(OCCN2CCCC2)cc1)c1ccc(OC)cc1,28.1%,13.7%,103%,80.1%,45.3%,47.5%,66%,96.3%,68.7%,85%
C/C(=C(/c1ccc(Cl)cc1)c1ccc(OCCN2CCCC2)cc1)c1ccc(Cl)cc1,42.1%,9.33% (active),115%,85.8%,68.6%,66.4%,82.4%,93.9%,78%,92.8%
CCOC(=O)CSc1ncnc2c1c(-c1ccccc1)c(-c1ccccc1)n2-c1ccc(C)cc1,106%,63.9%,87.8%,63.4%,49.1%,51.9%,44.9%,57.1%,78.4%,87.6%
CCc1ccc(C(=O)/C=C/C23c4ccccc4C(c4ccccc42)C2C(=O)NC(=O)C23)cc1 (stereo not given),-10.3% (active),1.59% (active),26.3%,12%,-25% (active),13.3%,10%,-6.86% (active),-68.7% (active),-23.7% (active)
O=S(=O)(NCCNc1cc(-c2c(-c3cccc(O)c3)nc3sccn23)ccn1)c1ccc(C(F)(F)F)cc1,25.2%,32.6%,38.3%,54.8%,34.8%,31.4%,-2.62% (active),40.1%,37.8%,55.7%
CC(=O)OCc1nc(C#N)c(N(C)C)o1,88.6%,99.2%,81.5%,95.9%,95.5%,104%,105%,89.3%,99.2%,109%
C=C(C)[C@@H]1CC[C@]2(C(=O)N3CCN(C)CC3)CC[C@]3(C)[C@H](CC[C@@H]4[C@@]5(C)CC(=C/c6ccncc6)/C(=N/O)C(C)(C)[C@@H]5CC[C@]43C)[C@@H]12,65.5%,41.1%,66.1%,79.7%,70.2%,44.8%,59.9%,78.5%,86%,96.4%
O=C(Nc1nn(-c2ccc(Cl)cc2Cl)nc1-c1ccccc1)c1ccccc1,97.1%,94.1%,85.7%,105%,93.6%,84.3%,110%,84.9%,82.5%,104%
CC(=O)c1cc(O)c2ccccc2c1O,98.9%,111%,70.7%,100%,98.2%,85.7%,86.4%,101%,78.5%,137%
CN(C)Cc1ccc(NC(=O)c2cncc(C#Cc3cnc(N)c4ncccc34)c2)cc1F,-55.7% (active),3.71% (active),123%,87.2%,74.8%,75.2%,77.3%,94.2%,-65% (active),-48.2% (active)
O=c1oc2c(cnc3ccccc32)cc1-c1ccsc1,107%,113%,89%,94.6%,93.3%,90.5%,96.8%,94.8%,99.3%,106%
CC1(C)CC[C@]2(c3nnc(-c4ccncc4)o3)CC[C@H]3C(=CC[C@H]4[C@@]3(C)CC[C@H]3C(C)(C)C(=O)CC[C@]43C)[C@@H]2C1,61.1%,50.9%,68.3%,74%,62.4%,25.1%,62.4%,54.7%,57.4%,87.5%
O=C(CCC(=O)N/N=C/c1ccccc1O)N/N=C/c1ccccc1O,22.5%,84.1%,78.6%,57.9%,26%,31.1%,36.3%,24.9%,21%,45.2%
O=c1c2cc(-c3ccccc3)sc2nc2sc(-c3ccccc3)nn12,103%,93.3%,113%,102%,92.1%,95.1%,100%,109%,107%,107%
CCOC(=O)C(=Cc1cccc(Cl)c1)C(=O)OCC,-51.1% (active),-62.5% (active),35.3%,51.5%,26.6%,25.2%,53.5%,-9.18% (active),-65.1% (active),-39% (active)
CCN(CC)CCCN1C(=O)c2c(c(C)c3c(oc4cc(O)ccc43)c2C)C1=O,-79.2% (active),-61.8% (active),124%,-82.8% (active),-88.8% (active),-67.5% (active),-97.7% (active),95.2%,-93.5% (active),-85.1% (active)
Cc1cccc2c1NC(=O)C2(c1ccc(O)cc1)c1ccc(O)cc1,49.3%,79.2%,23.1%,102%,90.1%,38.9%,96.5%,83.8%,59.2%,106%
COc1ccc(C(=O)C2C(c3ccc(OC)cc3)CN(C)C23C(=O)Nc2ccccc23)cc1 (stereo not given),86.9%,84.3%,76.7%,86%,92.9%,75.3%,99.1%,66.3%,93%,105%
CC1(C)c2[nH]c3ccccc3c2C[C@]2(C)[C@H]3CC=C4[C@@H]5C[C@@](C)(C(N)=O)CC[C@]5(C)CC[C@@]4(C)[C@]3(C)CC[C@@H]12,50.9%,62.7%,101%,62.2%,69.2%,50.6%,19.8%,59.2%,56.8%,77.4%
C=C1C(=O)O[C@H]2[C@H]1CC/C(COC(=O)N[C@H]1C[C@H](O[C@H]3C[C@](O)(C(=O)CO)Cc4c(O)c5c(c(O)c43)C(=O)c3c(OC)cccc3C5=O)O[C@@H](C)[C@H]1O)=C\CC[C@@]1(C)O[C@@H]21,99.2%,25.2%,56.4%,68.4%,45.3%,78%,68.3%,34.6%,0.614% (active),9.44% (active)

SMILES,growth [1],growth [2],growth [3],growth [4],growth [5],growth [6],growth [7],growth [8],growth [9],growth [10]
COc1ccc(N2CCC(=O)NC2=S)cc1,102%,105%,96.6%,105%,103%,107%,99.2%,99.2%,94.8%,111%
CCCCC[C@@H]1Cc2cc(O)c(C(=O)O)c3c2[C@H](C[C@]2(OC[C@@H](CC(=O)[C@@](C)(CC)C(=O)OC)[C@@H]2C)O3)O1,91.6%,116%,96.9%,94.3%,103%,106%,108%,88.9%,103%,118%
C=C(C)[C@@H]1CC[C@]2(C(=O)O)CC[C@]3(C)[C@H](CC[C@@H]4[C@@]5(C)C[C@@H](Cc6cn(CCO[C@@H]7O[C@H](COC(C)=O)[C@H](OC(C)=O)[C@H](OC(C)=O)[C@H]7OC(C)=O)nn6)[C@H](O)C(C)(C)[C@@H]5CC[C@]43C)[C@@H]12,70.1%,77.9%,66.5%,64.5%,57.4%,54.9%,53.5%,63.7%,45.2%,76.5%
N=C(N)c1ccc(-c2ccc(-c3cc(Cl)cc(Cl)c3)o2)o1,-89.3% (active),-81.1% (active),-68.9% (active),-64.9% (active),-89.9% (active),-25.8% (active),16.2%,-81% (active),-83.6% (active),-80.2% (active)
C=C(C)[C@@H]1CC[C@]2(C(=O)NCC#CCN3CCN(C)CC3)CC[C@]3(C)[C@H](CC[C@@H]4[C@@](C)(CCC#N)[C@H](C(=C)C)CC[C@]43C)[C@@H]12,20%,-12.7% (active),64.7%,78.2%,45.3%,35.5%,64.6%,-8.49% (active),10.4%,78.1%
Oc1ccc(CCn2c(O)c(/C=C3\CN=c4ccccc4=N3)sc2=S)cc1,35.2%,62%,23.2%,82.2%,80.3%,60.2%,88.3%,58%,10.2%,77.5%
CSc1nnc(-c2cnn3c2NC(c2ccccc2)C3)n1-c1ccc(C(F)(F)F)cc1 (stereo not given),35.1%,28.4%,66.7%,66.9%,58%,46.3%,31.3%,40.3%,61.3%,71.7%
COC(=O)[C@H]1CCCN1C[C@@H](O)CN1C(=O)/C(=C\c2cc(OC)c(OC)c(OC)c2)c2ccccc21,98%,110%,86%,95.9%,87.3%,91.4%,103%,95.2%,97.2%,123%
O=C1c2cc(Cl)ccc2S(=O)(=O)c2c(NCCCNCCO)nc3ccccc3c21,-65.4% (active),-78.8% (active),32.6%,56.4%,-15.8% (active),-14.2% (active),11.3%,2.05% (active),-76.8% (active),6.11% (active)
CCc1ccc(Oc2cn[nH]c2-c2ccc(OCCc3ccc(F)cc3)cc2O)cc1,74.3%,42.4%,79%,108%,53.5%,72.2%,97.5%,88.6%,86.8%,87.3%
O=C1Nc2ccccc2[C@]12CC(c1ccccc1)=NN2,31.6%,15.8%,62.2%,52.7%,38.9%,38.5%,30.2%,19.5%,40.2%,59.2%
Cc1ccccc1NC(=O)c1sc2nc(C)c(C(=O)/C=C/c3ccccc3)cc2c1N,-1.44% (active),-5.48% (active),-7.36% (active),2.8% (active),-35% (active),29%,17.7%,7.17% (active),-85.9% (active),42%
Cc1nc2sc(C(=O)Nc3cccc(Cl)c3C)c(N)c2cc1C(=O)c1ccccc1,9.29% (active),3.07% (active),7.46% (active),12.7%,15.6%,6.12% (active),9.08% (active),17%,35.8%,42.7%
O=C1c2c(c3c4ccc(Br)cc4oc3c3[nH]c4ccccc4c23)C(=O)N1O,19%,8.99% (active),4.21% (active),29.7%,22.8%,40.9%,-71.8% (active),-2.55% (active),6.55% (active),-0.104% (active)
CCOC(=O)c1nc(Nc2ccc(NC(=O)Nc3ccc(F)cc3)cc2)c2ccccc2n1,100%,106%,78.7%,98%,103%,103%,93.9%,101%,90.9%,105%
CC(C)c1ccc(COCc2cc(CN3CCCC3)c(O)c3ncccc23)cc1,-35.5% (active),30.5%,25.9%,17.3%,-13.2% (active),11.6%,4.48% (active),-9.84% (active),-33% (active),27.3%
C=C1C(=O)O[C@H]2[C@H]1CC/C(COC(=O)NCc1ccc(Cn3c(=O)sn(CCI)c3=O)cc1)=C\CC[C@@]1(C)O[C@@H]21,41.1%,39.8%,81.2%,97.2%,73.3%,75.6%,98.8%,65.4%,35.1%,55.5%
Brc1ccc(-n2cc(-c3nn[nH]n3)c(-c3cccs3)n2)cc1,95.3%,113%,92.5%,90.9%,93%,98.9%,101%,92.7%,101%,103%
O=C1NC(=O)c2c1c1c3ccccc3ccc1c1[nH]c3ccc(Br)cc3c21,13.4%,26.4%,22.8%,23.8%,20.7%,3.55% (active),-82.5% (active),29.9%,22.8%,44.4%
CCNC(=O)c1[nH]cc(-c2ccccc2)c1-c1cc(OC)c2c(c1OC)OCO2,103%,112%,91.4%,98.6%,103%,93.1%,89.8%,92.2%,95.1%,108%
COc1ccc(-c2ccc3cnc4sc(-c5ccc(OC)cc5)nc4c3n2)cc1,97.6%,100%,85.8%,98.4%,94.4%,70.3%,85.2%,98.8%,87%,107%
